Data reported in the supplement of paper PMC11417369.
Whole data set: some 25,000 sequences, median “ln(normalized median fluorescence intensity)” near 9.7, cut for the highest 2% near 11. For the sample, the highest values were picked, then their nearest neighbours and some sequences at random.

Test system: PfAP2-HC AP2 domain (GST-tagged)
Assay: gcPBM binding intensity (ln(normalized median fluorescence intensity)); higher = stronger DNA binding
Method in brief: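 Probes on an Agilent 4 × 180k array were primer-extended, double-stranded and 36 bp long, taken from intergenic genomic regions, with negative controls added. GST-tagged P. falciparum DNA-binding domains from E. coli, about 25 μg on average, were applied to the array for 1 h in 1× PBS containing 1% milk, 0.2 mg/ml BSA, 0.5% salmon testes DNA and 0.03% Triton X-100. Binding intensity, obtained after Alexa488 anti-GST antibody detection and a 488 nm scan, is the highest Masliner-normalised natural-log median intensity across replicate spots of either probe orientation.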

| Sequence | gcPBM binding intensity (ln) |
| --- | --- |
| CAAATACACCAACACACACACACAAAAAAAAAAAAA [CACACA_site514] | 11.3 |
| TTTTAATATTTTAAGAGTACAGAAATATATAATATG [XGTACX_site4955] | 9.33 |
| TATTTTTCTTTATTGGTACACACGAAAAAAAAATTG [CACACA_site3054] | 9.53 |
| TGATAAATATGGAGCACACACACATAAACATACATA [CACACA_site420] | 10.4 |
| TGTTTTTTATTTAATTGTACGAATTAAAAAAAATAA [XGTACX_site3009] | 9.1 |
| AAGGAAAAACCATTCGCACACACACCGAATATATAA [CACACA_site8403] | 10.2 |
| TTATTGTAAATATATGCATGTGCAAAATGAAAAAAA [TGCATGCA_site399] | 9.69 |
| AAAAAACACGCGCACACACACACACGCGCCCACATA [CACACA_site7106] | 11.1 |
| TTATAGAGCTTATTCACACATACATATGTATTTATA [CACACA_site5775] | 9.87 |
| ATTATTTTGTTTATTACATGCAGGTGTATATTACAG [TGCATGCA_site723] | 9.59 |
| AAAATATGTATGTAAAGTACTAATATACAAATTTTT [XGTACX_site5186] | 9.62 |
| AAAAAAAAAAAAAACACACACACAAAATAAACAAAC [CACACA_site2720] | 10.8 |
| TTTAATTTATATTTTGTGCACATCTTATTATATATA [GTGCAC_site9630] | 9.88 |
| AATATATATAAATAAACACACACAAATATAATAAAA [CACACA_site9176] | 10.8 |
| TAAAATTATGTAATAACACACATATACAATACATAT [CACACA_site1236] | 9.94 |
| AATGATCATAAATACACACACACAAAAAAAAAAAAA [CACACA_site6072] | 10.3 |
| TATAATAATACTTATTGTACGATTAGCTTAATTCGT [XGTACX_site15] | 9.51 |
| ATAAAAAAAGGACACACACACATATATATATATATA [CACACA_site5662] | 10.8 |
| ATCAAATAGAGACACACACACCTAAACATAAAAGAA [CACACA_site7321] | 10.6 |
| CAACAAAATAAACACACACACACAAACACAAAAAAA [CACACA_site5806] | 11.4 |
| GGTTCATAATATGGTTGTACATAAATATATATATAT [XGTACX_site7583] | 9.86 |
| TCTATTTTTTATATGGTGCATTGTTCTTATTAATAT [GTGCAC_site9392] | 9.77 |
| AATAAAAAGAAACACACACACACACCCATATATATA [CACACA_site3589] | 11.5 |

| Sequence | gcPBM binding intensity (ln) |
| --- | --- |
| CAAAAAAACAAACACACACACACACCGATATATATA [CACACA_site9218] | 10.5 |
| ATATTACACATATATGCACACATTGTAGTTATTTAT [CACACA_site8843] | 9.99 |
| CATATATAACAATTCTCACACATAAAAAAAAAAAAT [CACACA_site4564] | 9.76 |
| ATAATCCTTGGACACACACACACACTAGTAAATAAA [CACACA_site4423] | 11.3 |
| ATCACATAAAATATGAATATATATTTTATATATATA [CACACA_negctrl_site340] | 9.53 |
| TATATCAAAATACATACACACATTTGTATATACATT [CACACA_site2696] | 10 |
| AATAAGTAACAAAATACACACATATATATAATTATA [CACACA_site1837] | 10.1 |
| AAAAATAAAATATATACATGCATATACATATTATAT [TGCATGCA_site668] | 9.65 |
| TGGCAAAATAGGCACACACACATATACATATATATT [CACACA_site1059] | 10.3 |
| ATATAGTAAAATTATACACACATGAATTTTCCCATA [CACACA_site3113] | 9.81 |
| AATATAGATACATATACACACACACCCATACATATA [CACACA_site9137] | 10.6 |
| ATAGTAAACGAAATAAAAAGATTAGCATAATATCCT [CACACA_negctrl_site1730] | 9.79 |
| TATACAATATAAAATACACACGCACCCAAAAAAAAA [CACACA_site9174] | 10.3 |
| GGATATAACAGACACACACACACATATAAATATATT [CACACA_site7866] | 10.6 |
| AATAACCACGGACACACACACATATATATATATATA [CACACA_site5873] | 10.9 |
| ATTTGGCATAAACACACACACACACCCACCCACATA [CACACA_site8096] | 10.9 |
| TCTTGATCTTATATATATCTACAATATTTTATACAT [TGCATGCA_negctrl_site569] | 10.2 |
| AAATAAAATACATATAAACACACATATAAACCAACA [CACACA_site8789] | 10.2 |
| AATATGTGAATATAATCACACACAATACGGAAACAC [CACACA_site8875] | 10.7 |
| TACACAAGAAAATTCACACACACACCCATATATATA [CACACA_site3879] | 10.7 |
| TACTAAAACCCATACACACACATATTTATAGTACCA [CACACA_site7484] | 10.6 |
| CAATGTTGTACATACACACACACAAAAAAAAAATAA [CACACA_site2407] | 11.4 |
